# Screening results as filed in PubChem BioAssay.
# 697 NFkB inh – inhibitors of PMA/ionomycin-induced NF-kB reporter, 697 cells, primary screen, B-cell NF-kB inhibitor project, cell-based, luminescence, uHTS; 697 B-cell NF-kB luciferase reporter, 16 h; inhibition, % at 4 µM; actives 0.33% (n = 330,000); AID 435022, 2010; in the data active = inhibition above about 35%
# Jurkat NFkB inh – inhibitors of induced NF-kB luciferase reporter, primary screen, TCR NF-kB activation inhibitor project, cell-based, luminescence, uHTS; actives 0.53% (n = 330,000); inhibition, % at 4 µM; Jurkat, PMA/ionomycin-induced NF-kB luciferase reporter; in the data active = inhibition above about 50%
# Beta cell apopt – inhibitors of cytokine-induced beta cell apoptosis, primary screen, luminescence | INS-1E cytokine-induced death, ATP luminescence, 48 h; percent of positive-control rescue, neutral wells zero | protection from apoptosis, % (test concentration not listed) | actives 0.8% (n = 300,000) | AID 435005, 2010;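 active = Every replicate reaches about 75%, or at least half do and their mean reaches it too, limit read from the data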;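 note: higher means more ATP so stronger rescue from cytokine killing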
# Gli-Sufu block – Gli-Sufu pathway antagonists, primary screen, luciferase luminescence, Sufu-KO-LIGHT cells, uHTS; Sufu-KO-LIGHT fibroblasts, Gli luciferase reporter luminescence; inhibition, % at 5 µM; actives 0.74% (n = 340,000);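 active = inhibition above about 55%, limit read from the data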
# A number is an active result; - = inactive; . = no result given. Rows were chosen to be rich in hits. Some 1.8% of all compounds tested hit in one or more screens of this group.
SMILES,697 NFkB inh,Jurkat NFkB inh,Beta cell apopt,Gli-Sufu block
ClC1(Cl)CC1Cn1cnc2ccccc21 (configuration not stated),-,-,-,-
CCOCCCNc1ncnc2c1[nH]c1ccccc12,-,-,78,-
NC(=O)CC(NC(=O)Cc1ccc(Br)cc1)c1ccc(NC2CCCCCCC2)c([N+](=O)[O-])c1 (configuration not stated),.,.,.,-
CC(=O)c1sc(NC(=O)CCS(=O)(=O)c2ccc(Cl)cc2)nc1C,-,-,-,-
COc1ccc(-c2nn(-c3ccccc3)cc2/C=N/Nc2ccc3ccccc3n2)cc1OC,-,-,86,-
CC(NCC(O)COCCC12CC3CC(CC(C3)C1)C2)c1ccccc1 (configuration not stated),-,-,88,-
O=C(N/N=C/c1c(O)ccc2ccccc12)c1cccnc1,-,-,96,68
Cc1ccc(NC(=O)c2ccc([N+](=O)[O-])o2)cc1S(=O)(=O)N1CCOCC1,-,-,94.0,-
COc1cc(/C=C2\COC/C(=C\c3cc(OC)c(OC)c(OC)c3)C2=O)cc(OC)c1OC,.,.,.,55
Cn1nccc1C(=O)N/N=C/c1c(O)ccc2ccccc12,-,-,100,85
COc1ccc(NC(=S)NC(=O)c2cccnc2)cc1,-,-,-,-
O=C(Nc1ccc(OCC(F)(F)C(F)F)c(C(F)(F)F)c1)c1ccc(Cl)cc1,-,-,79,-
COc1cccc2c1C(=N)c1c(O)c3c(c(O)c1C2=O)CC(O)(C(C)=O)CC3OC1CC(N)C(O)C(C)O1 (configuration not stated),.,.,.,75
O=C1c2ccccc2C2=Nc3ccccc3SC(c3ccc(Cl)cc3)C12 (configuration not stated),-,-,95.1,-
O=C(N/N=C/c1cc([N+](=O)[O-])ccc1O)c1ccc2c(c1)OCCO2,-,-,105.2,-
COc1ccccc1C1CC(=O)Nc2cc3c(cc21)OCCO3 (configuration not stated),-,-,-,-
O=C(c1cc2ccccc2c(=O)o1)N1CCCC1,-,-,-,.
COc1ccccc1-c1nc(C(=O)NCC2CCCO2)cc2c1[nH]c1ccccc12 (configuration not stated),-,-,.,-
NC(=O)c1ccccc1NC(=O)Nc1cccc(Cl)c1,-,-,-,-
N=C1S/C(=C\c2ccc(-c3cccc(Cl)c3)o2)C(=O)N1c1nccs1,.,.,-,87.8
COc1ccc(CNC[C@@H](CCCCN(C)Cc2ccc(OC)cc2)N2C[C@H](c3ccccc3)N(CCc3ccc(Cl)c(Cl)c3)C(=O)C2=O)cc1,-,-,98.6,-
Cc1ccc2nc(-c3cccc(-c4cccc(Cl)c4)c3)c(NCc3ccccc3)n2c1,-,-,94,-
COc1ccc(CCNC(=O)c2cc3c(=O)n4cccc(C)c4nc3n(Cc3ccco3)c2=N)cc1OC,-,-,105,-
O=C(Nc1nnc(SCc2ccccc2)s1)C1=COCCO1,-,-,-,-
O=C(Nc1ccc(F)cc1)c1cn(-c2ccccc2)nc1-c1ccncc1,-,-,-,-
SMILES,697 NFkB inh,Jurkat NFkB inh,Beta cell apopt,Gli-Sufu block
CCn1cc(C(=O)O)c(=O)c2cc(F)c(N3CCN(C(=S)NC(=O)c4ccc(OC)cc4)CC3)cc21,-,-,-,-
CC(C)CCCCCCCCCCCCC(=O)NCC(=O)NC1C(O)C(O)C(Nc2ncnc3nc[nH]c23)OC1C(O)CO (configuration not stated),.,.,.,84.8
CCOC(=O)c1cnc(-n2nc(C)cc2C)nc1NCc1ccccc1,-,-,99,-
O=C(NCc1ccco1)C1CC(c2cccc([N+](=O)[O-])c2)=NO1 (configuration not stated),-,-,-,-
O=C(/C=C/c1ccc(Cl)cc1)NC(=S)Nc1ccccc1C(=O)O,-,-,-,-
C=CCn1c(SCC(=O)Nc2ccccc2)nc2scc(-c3cccs3)c2c1=O,-,-,-,-
CC(=O)Oc1c(Cl)cc(N(C(C)=O)S(=O)(=O)c2ccccc2)c2ccccc12,-,-,94.7,-
CCN1c2ccccc2NC2N=C(OC)C(c3ccccc3)C21 (configuration not stated),-,-,111,-
O=C(N/N=C\c1c(O)ccc2ccccc12)c1ccc(O)cc1,-,-,.,-
CCO[C@@H]1OC(C(=O)NCc2nc3ccccc3[nH]2)=C[C@H](C2CC2)[C@H]1CCCO,-,-,-,-
COc1ccc(Cn2c(SCc3ccccc3C)nc3cc(OC)c(OC)cc3c2=N)cc1,-,-,108.5,.
COc1cccc(/C=N/Nc2cc(N3CCOCC3)ncn2)c1O,-,-,88,-
CNC(=O)c1nnsc1S(=O)c1ccc(Cl)cc1 (configuration not stated),-,-,.,-
COc1cccc(CNS(=O)(=O)c2ccc(N3CCCC3=O)cc2)c1,-,-,-,-
O=C(N/N=C/c1ccc[nH]1)c1ccc(COc2cccc3cccnc23)cc1,-,-,100,-
